The campaign covered roughly 69,000 compounds. About 1,000 (1.4%) showed an effect of 50% or more. The entries come from a sample that favours strong results as a whole.
System: Leishmania donovani
Test: Leishmania intramacrophage assay
Type: functional, organism-based
Set-up: scale not given: in the data most compounds retested in dose-response had high values

CCC(CO)NCc1ccc(-c2ccccc2F)o1 (stereo not given)
Percent Effect (30.3 µM, […]): 4.793%

CC(NCc1ccc(-c2ccc(Cl)cc2)o1)c1nnc2n1CCC2 (stereo not given)
Percent Effect (30.3 µM, […]): -2.109%

CCC(CO)NCc1ccc(-c2ccc(F)cc2)o1.Cl (stereo not given)
Percent Effect (30.3 µM, […]): 4.62%

COCCN1CCN(CC(=O)NC2(C#N)CCCC2)CC1
Percent Effect (30.3 µM, […]): 21.7%

Cn1cc(-c2cnc(N3CCOCC3)nc2)cc1C(=O)NCCC#N.O=C(O)C(F)(F)F
Percent Effect (30.3 µM, […]): 12.83%

CN(CC(=O)NC(C)(C)C)Cc1cccc2c1OCCO2
Percent Effect (30.3 µM, […]): 16.54%

CC1CCN(c2ccc(NC(=O)CCn3cccn3)cc2)CC1
Percent Effect (30.3 µM, […]): 16.17%

Cc1cc(C(=O)N2C[C@@H]3[C@@H](C2)OCC(=O)N3CC2CC2)no1
Percent Effect (30 µM, 30.03 µM): 18.33%

CCn1nc(C)c(-c2cncn2CCN(C)C2CCCC2)c1C.Cl
Percent Effect (30.3 µM, […]): 32.48%

CCCn1nc(C)c(-c2cncn2CCN(C)C2CCCC2)c1C.Cl
Percent Effect (30.3 µM, […]): 42.92%

Cc1nn(C)cc1-c1cncn1CCN(C)C1CCCC1.Cl
Percent Effect (30.3 µM, […]): 52.65%

CC(C)C1CN(c2nccc(N)n2)CCC(=O)N1Cc1ccc(F)cc1 (stereo not given)
Percent Effect (30.3 µM, […]): -20.97%

COc1cccc2c1OCC(CNC(=O)Cn1ccnc1C)C2 (stereo not given)
Percent Effect (30.3 µM, […]): 4.9%

OC(CNCCn1cccn1)COc1ccc(Br)cc1 (stereo not given)
Percent Effect (30.3 µM, […]): 25.57%

OC(CNCCn1cccn1)COc1ccc2ccccc2c1 (stereo not given)
Percent Effect (30.3 µM, […]): 56.8%

OC(CNCCn1cccn1)COc1ccc(F)cc1 (stereo not given)
Percent Effect (30.3 µM, […]): 20.47%

Cc1nnc2n1CCN(C(=O)C(OC1CCCC1)c1ccccc1)C2 (stereo not given)
Percent Effect (30.3 µM, […]): 5.78%

O=C(Nc1ccc(S(=O)(=O)Nc2c(F)cccc2F)cc1)N1CCCC1
Percent Effect (30.3 µM, […]): 12.59%

CC(=O)NCC(=O)N1CCOC2(CCCN(c3cccnc3)C2)C1.O=C(O)C(F)(F)F (stereo not given)
Percent Effect (30 µM, 30.03 µM): 4.273%

CC(=O)N1CCCCC1c1ncnn1-c1ccc2nc(C)sc2c1 (stereo not given)
Percent Effect (30.3 µM, […]): 29.12%

Cc1nc2ccc(-n3ncnc3[C@@H]3CCCN3S(C)(=O)=O)cc2s1
Percent Effect (30.3 µM, […]): 99.47%

CS(=O)(=O)N1CCC[C@H]1c1ncnn1-c1ccc2c(c1)OCO2
Percent Effect (30.3 µM, […]): -61.62%

COc1ccc(OCCc2nnc(NC(C)=O)s2)cc1
Percent Effect (30.3 µM, […]): -16.84%

O=C(NC1CCS(=O)(=O)C1)c1ccc(SCc2cscn2)cc1 (stereo not given)
Percent Effect (30.3 µM, […]): 10.79%

CCNC(=O)[C@@H]1CCCN1C1(C(=O)NC)CCCCC1.Cl
Percent Effect (30.3 µM, […]): -2.22%

O=C(c1cc[nH]n1)N1CCCC(c2cc(C(F)(F)F)[nH]n2)C1 (stereo not given)
Percent Effect (30 µM): -11.08%

O=C(c1cc(Cl)c[nH]1)N1CCCC(c2cc(C(F)(F)F)[nH]n2)C1 (stereo not given)
Percent Effect (30 µM): 52.35%

O=C(c1ccc[nH]1)N1CCCC(c2cc(C(F)(F)F)[nH]n2)C1 (stereo not given)
Percent Effect (30 µM, 30.03 µM): 44.22%

N#Cc1c(CN2CCCCC2Cn2cncn2)cn2ccccc12 (stereo not given)
Percent Effect (30.3 µM, […]): -0.3662%

Cc1nn(CCC#N)c(C)c1[C@@H]1C=C[C@@H](NCc2cccc(Cl)c2)C1
Percent Effect (30.3 µM, […]): -10.48%

Cc1csc(N2CCN(Cc3cnc(C)s3)CC2C)n1 (stereo not given)
Percent Effect (30 µM, 30.03 µM): 50.44%

Clc1ccccc1-c1cc(CNc2ncnc3c2CCNCC3)no1
Percent Effect (30.3 µM, […]): 94.85%

CNC(=O)C1Cc2ccccc2CN1CCC#N (stereo not given)
Percent Effect (30.3 µM, […]): 1.919%

O=C(O)C1CN(c2cncc(Cc3ccccc3)n2)C1
Percent Effect (30.3 µM, […]): 57.22%

CC(C)Cc1cc(CC2(NCc3ccco3)COC2)no1
Percent Effect (30.3 µM, […]): 63.35%

Cc1ccc(Br)cc1NC(=O)NC1CCC2(C1)OCCO2 (stereo not given)
Percent Effect (30.3 µM, […]): 23.67%

CN(C(=O)CCc1nc(C2CC2)no1)c1cc(C#N)c2ccccc2n1
Percent Effect (30.3 µM, […]): -8.685%

Cc1cc(C)n(CC2CCCCN2CC(=O)N(C)Cc2ccco2)n1 (stereo not given)
Percent Effect (30.3 µM, […]): -27.36%

Cc1ccc(S(=O)(=O)N2CCN(CCC(N)=O)CC2)s1
Percent Effect (30.3 µM, […]): 13.04%

O=C(c1csc(-c2ccc(C(F)(F)F)cc2)n1)N1CCCNCC1
Percent Effect (30.3 µM, […]): 53.12%

CN(CC(=O)Nc1ccccc1C(=O)NC1CC1)Cc1ccccc1Cl
Percent Effect (30.3 µM, […]): 31.64%

CC(Nc1ncnc2c1CCNC2)c1ccc(C(C)(C)C)cc1 (stereo not given)
Percent Effect (30.3 µM, […]): 88.55%

CC(C)N1CCC(NC(=O)c2cn(-c3ccc(F)cc3)nn2)C1 (stereo not given)
Percent Effect (30.3 µM, […]): -11.91%

Cn1cc(CN2CCC(F)(F)C3(CCN(c4cccnc4)C3)C2)cn1.O=C(O)C(F)(F)F.O=C(O)C(F)(F)F (stereo not given)
Percent Effect (30.3 µM, […]): 0.6501%

CC(=O)N[C@H]1CCN(c2nc(C)nc3c2c(C)nn3C)C1
Percent Effect (30.3 µM, […]): 15.16%

CCN(c1ccc(C(=O)NCCCN2CCOCC2)cc1)S(=O)(=O)CC
Percent Effect (30 µM, 30.03 µM): 0.6611%

Cc1ccc(OCC2CCCN(c3cc(C(N)=O)ccn3)C2)cc1 (stereo not given)
Percent Effect (30.3 µM, […]): 60.08%

Cc1cccc(-n2cnnc2CCCN2CCOCC2)c1
Percent Effect (30.3 µM, […]): 22.56%

CCOCCC(=O)NC(Cc1ccc(C)cc1)c1ccccn1 (stereo not given)
Percent Effect (30.3 µM, […]): 16.59%

Cc1noc([C@@H]2C[C@H]3CN(C(=O)C4CCN(C)CC4)C[C@H]3O2)n1.O=C(O)C(F)(F)F
Percent Effect (30.3 µM, […]): 33.07%

CC[C@@H]1N(Cc2ccoc2)CCC[C@]12CCC(=O)N2CCOC.O=C(O)C(F)(F)F
Percent Effect (30.3 µM, […]): -8.415%

Cc1nn(C)c(C)c1CN1CCCC1c1nccc(CN(C)C)n1 (stereo not given)
Percent Effect (30.3 µM, […]): 3.97%

O=C(NCCOc1ccc2c(c1)OCO2)C1CC(=O)N(CC2CC2)C1 (stereo not given)
Percent Effect (30 µM, 30.03 µM): 11.04%

O=C(c1ccc(=O)[nH]n1)N1CCNCC1c1ccccc1 (stereo not given)
Percent Effect (30.3 µM, […]): -5.209%

Cc1csc(CCCNC(=O)NC2CC(=O)N(C(C)(C)C)C2)n1 (stereo not given)
Percent Effect (30.3 µM, […]): 22.59%
